The source made the active and inactive calls. Unless noted, no rule for the calls is given here.
What was measured:
[1] = HepG2 liver cancer cell viability effects, profiling panel, resazurin fluorescence, 24 h, PK04 Diversity Set (AID 1172); settings: higher = more signal
[2] = basal S. cerevisiae growth modulation, no modifier, primary screen, OD600, strain BY4716, 24 h, basal condition (AID 1173); settings: OD600, 24 h, higher = more signal, called active from +8 up or from −8 down
[3] = MM1S myeloma cell viability, profiling panel, resazurin fluorescence, basal, 24 h, PK04 Diversity Set (AID 1174); settings: higher = more signal, called active from +8 up or from −8 down;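 also: MM1S multiple myeloma cell line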
[4] = target: Dihydroorotate dehydrogenase (quinone), mitochondrial (Plasmodium falciparum (isolate 3D7)) (UniProt Q08210); experiment: PfDHODH enzyme inhibitors, primary screen, biochemical, C-terminal His tag, absorbance 600 nm (AID 1175); settings: DCIP absorbance 600 nm, higher = more signal, called active from +8 up or from −8 down;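 also: recombinant parasite enzyme with a five histidine tag at its C terminus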
Sequence of Dihydroorotate dehydrogenase (quinone), mitochondrial (Plasmodium falciparum (isolate 3D7)) (Q08210 whole entry, looked up): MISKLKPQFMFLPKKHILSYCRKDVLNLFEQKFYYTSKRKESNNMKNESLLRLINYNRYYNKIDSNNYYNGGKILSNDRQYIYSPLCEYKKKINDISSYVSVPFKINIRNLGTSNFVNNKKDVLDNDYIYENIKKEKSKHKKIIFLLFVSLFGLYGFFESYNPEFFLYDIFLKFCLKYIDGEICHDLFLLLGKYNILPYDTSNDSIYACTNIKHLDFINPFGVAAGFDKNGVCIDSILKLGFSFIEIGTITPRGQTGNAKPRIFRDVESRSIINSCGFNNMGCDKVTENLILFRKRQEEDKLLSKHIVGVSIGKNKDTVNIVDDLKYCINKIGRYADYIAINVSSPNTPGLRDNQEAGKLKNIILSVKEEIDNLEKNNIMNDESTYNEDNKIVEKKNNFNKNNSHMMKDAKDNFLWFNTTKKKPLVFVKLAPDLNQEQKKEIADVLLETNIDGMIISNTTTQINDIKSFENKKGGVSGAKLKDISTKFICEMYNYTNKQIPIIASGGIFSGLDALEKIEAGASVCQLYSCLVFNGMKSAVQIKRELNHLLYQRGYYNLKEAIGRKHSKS

[5] = P. aeruginosa biofilm formation inhibitors, primary screen, strain PAO1, LB-PBS medium, absorbance 600 nm (AID 1176); settings: P. aeruginosa PAO1 growth/biofilm, A600, 12 h; higher = more signal
[6] = S. cerevisiae RM11-1a growth modifiers, primary screen, strain RM11-1a, OD600, basal, 24 h (AID 1177); settings: OD600, 24 h, higher = more signal, called active from +8 up or from −8 down;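 also: cultures grown under basal conditions with no added stressor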
[7] = E. coli acrAB mutant growth effects, primary screen, E. coli filamentation inducers, strain DRC39, OD650, 24 h (AID 1178); settings: higher = more signal, called active from +8 up or from −8 down;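 also: growth measured as culture turbidity by optical density at 650 nm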
[8] = E. coli acrAB mutant growth effects, primary screen, E. coli filamentation inducers, strain DRC39, OD650, 48 h (AID 1179);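 also: screen aims at cell division blockers that make cells filament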; settings: E. coli DRC39 delta-acrAB growth, higher = more signal, called active from +8 up or from −8 down
[9] = RPMI8226 myeloma cell viability, profiling panel, resazurin fluorescence, basal, 24 h, PK04 Diversity Set (AID 1180); settings: higher = more signal;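 also: RPMI8826 multiple myeloma cell line at 5000 cells per well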
[10] = target: E3 ubiquitin-protein ligase XIAP (Homo sapiens) (UniProt P98170); experiment: XIAP binders, primary screen, biophysical, small-molecule microarray, fluorescence 635 nm (AID 1181); settings: small-molecule microarray binding, higher = more signal;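 also: score merges 667 nm emission and signal to noise over triplicate slides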
Sequence of E3 ubiquitin-protein ligase XIAP (Homo sapiens) (P98170 whole entry, looked up): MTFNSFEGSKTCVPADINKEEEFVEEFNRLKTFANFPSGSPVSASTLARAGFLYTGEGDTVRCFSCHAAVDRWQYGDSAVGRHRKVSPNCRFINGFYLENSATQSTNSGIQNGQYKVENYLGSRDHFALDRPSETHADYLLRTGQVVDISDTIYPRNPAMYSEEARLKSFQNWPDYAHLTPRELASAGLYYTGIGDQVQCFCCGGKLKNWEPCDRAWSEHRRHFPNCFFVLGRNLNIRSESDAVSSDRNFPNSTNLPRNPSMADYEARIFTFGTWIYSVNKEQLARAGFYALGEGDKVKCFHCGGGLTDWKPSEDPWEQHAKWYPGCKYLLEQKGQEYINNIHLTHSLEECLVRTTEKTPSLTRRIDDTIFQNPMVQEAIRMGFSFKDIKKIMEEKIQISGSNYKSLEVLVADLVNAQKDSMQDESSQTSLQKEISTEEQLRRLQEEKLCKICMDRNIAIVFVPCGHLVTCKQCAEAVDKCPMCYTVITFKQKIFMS

[11] = tested on: XIP peptide (Xip251-270) binding; experiment: small-molecule binders of XIP peptide, primary screen, biochemical, small-molecule microarray, fluorescence 635/667 nm, 0.1 µg/mL protein (AID 1182); settings: fluorescent protein binding, 635 nm, higher = more signal, called active from +8 up or from −8 down
[12] = tested on: XIP peptide (Xip251-270); experiment: small-molecule binders of XIP peptide, primary screen, biochemical, small-molecule microarray, fluorescence 635/667 nm, 0.5 µg/mL protein (AID 1183); settings: small-molecule microarray binding, fluorescence 635 nm; higher = more signal
[13] = Plasmodium falciparum growth inhibition, primary screen, strain 3D7, DAPI fluorescence, 100 nL (AID 1184);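 also: parasites grown inside human red blood cells in medium with human serum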; settings: P. falciparum 3D7 growth, 3 d, higher = more signal
[14] = target: Homeobox protein Hox-A13 (Mus musculus) (UniProt Q62424); experiment: inhibitors of HoxA13-DNA binding, primary screen, biochemical, fluorescence polarization, labeled oligonucleotide (AID 1185); settings: 15 min, higher = more signal, called active from +8 up or from −8 down
Sequence of Homeobox protein Hox-A13 (Mus musculus) (Q62424 whole entry, looked up): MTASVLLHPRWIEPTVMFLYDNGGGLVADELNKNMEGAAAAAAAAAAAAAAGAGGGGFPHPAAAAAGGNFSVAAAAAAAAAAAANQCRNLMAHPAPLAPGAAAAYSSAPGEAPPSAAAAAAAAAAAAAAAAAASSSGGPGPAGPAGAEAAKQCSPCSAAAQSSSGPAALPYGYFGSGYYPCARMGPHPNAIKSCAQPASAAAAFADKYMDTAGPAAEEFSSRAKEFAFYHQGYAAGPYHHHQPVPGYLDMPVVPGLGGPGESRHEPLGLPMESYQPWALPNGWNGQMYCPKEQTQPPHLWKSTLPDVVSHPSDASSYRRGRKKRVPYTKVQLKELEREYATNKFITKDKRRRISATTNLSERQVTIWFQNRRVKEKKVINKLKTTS

[15] = inhibitors of hydroxyurea-induced Chk1 phosphorylation, primary screen, imaging, HeLa, phospho-Chk1 antibody, percent positive cells (AID 1186); settings: hydroxyurea-induced phospho-Chk1 immunofluorescence imaging, higher = more signal
[16] = inhibitors of hydroxyurea-induced Chk1 phosphorylation, primary screen, imaging, HeLa, phospho-Chk1 nuclear intensity (AID 1187); settings: hydroxyurea-induced phospho-Chk1 immunofluorescence imaging, higher = more signal

SMILES | z-score [1] | z-score [2] | z-score [3] | composite z-score [4] | z-score [5] | z-score [6] | z-score [7] | z-score [8] | z-score [9] | composite z-score [10] | composite z-score [11] | composite z-score [12] | z-score [13] | z-score [14] | z-score [15] | z-score [16]
C[N+](C)(C)CCCCCCNC(=O)[C@H]1C[C@H]2C(=O)N[C@@H](Cc3ccccc3)C(=O)N2[C@H]1c1ccc(O)cc1 | -0.324 | 0.119 (inactive) | 0.13 (inactive) | -0.673 (inactive) | -0.546 (inactive) | -0.0281 (inactive) | 0.962 (inactive) | 1.3 (inactive) | 0.201 | -0.162 | 0.901 (inactive) | 0.5 | 0.0933 | -3.23 (inactive) | 0.141 (inactive) | 0.14 (inactive)
C[C@]1(C(=O)NC2CC2)c2ccccc2C(=O)N(Cc2ccccc2)[C@H]1c1ccc(CO)cc1 | -0.0738 | -0.886 (inactive) | 1.62 (inactive) | -0.806 (inactive) | 0.553 (inactive) | -1.02 (inactive) | 0.809 (inactive) | 0.653 (inactive) | 1.08 | -0.234 | -0.0942 (inactive) | -0.227 | -1.62 | -1.31 (inactive) | -0.483 (inactive) | -0.567 (inactive)
COC(=O)[C@@]1(Cc2ccc(F)cc2)[C@H]2c3cc(C(=O)N(C)C)n(Cc4cc(F)cc5c4OCOC5)c3C[C@H]2CN1C(=O)c1ccccc1 | -0.933 | 0.434 (inactive) | -1.73 (inactive) | -0.954 (inactive) | 0.728 (inactive) | -0.341 (inactive) | -0.462 (inactive) | 0.164 (inactive) | -2.74 | 0.476 | 1.21 (inactive) | 0.628 | -1.54 | -2.73 (inactive) | -0.909 (inactive) | -0.669 (inactive)
COCCCNC(=O)[C@@]1(Cc2ccccc2CN=[N+]=[N-])N=C(c2ccc(OCCCO)cc2)O[C@H]1c1ccccc1 | 0.636 | 0.41 (inactive) | -0.88 (inactive) | 1.22 (inactive) | -0.317 (inactive) | 1.92 (inactive) | 1.28 (inactive) | 0.242 (inactive) | -1.75 | -0.052 | 1.38 (inactive) | 0.789 | -2.37 | -6.47 (inactive) | -0.371 (inactive) | -0.349 (inactive)
NCCCCCNC(=O)[C@@H]1C[C@@H]2C(=O)NCC(=O)N2[C@@H]1c1cccc(OCCO)c1 | -0.727 | -0.202 (inactive) | 0.584 (inactive) | -0.73 (inactive) | 1.29 (inactive) | 0.561 (inactive) | -0.0625 (inactive) | -0.485 (inactive) | 0.974 | 0.012 | 0.318 (inactive) | 0.782 | -1.28 | -1.43 (inactive) | 0.518 (inactive) | 0.503 (inactive)
CN1C(=O)C2C=CC(C(O)c3ccccn3)N(N(c3ccccc3)c3ccccc3)C2C1=O (centres undefined) | -1.15 | 0.527 (inactive) | -0.555 (inactive) | 0.464 (inactive) | 1.01 (inactive) | 0.429 (inactive) | -0.155 (inactive) | -0.38 (inactive) | -0.368 | 0.304 | -0.365 (inactive) | 0.891 | -0.215 | -8.63 (active) | 0.46 (inactive) | -0.024 (inactive)
CCCCO[C@H]1C[C@H]2C(I)=C[C@@H]1C(=O)[C@]21CO1 | -0.0876 | -8.45 (active) | -0.67 (inactive) | -0.0864 (inactive) | 0.0481 (inactive) | -1.31 (inactive) | -0.814 (inactive) | -1.05 (inactive) | -0.0824 | -0.255 | -0.178 (inactive) | 0.08 | 1.06 | -1.07 (inactive) | 0.187 (inactive) | -0.0533 (inactive)
COC(=O)c1c2oc(c1C(=O)OC)C(=O)N(Cc1ccccc1)Cc1cn(nn1)C[C@H](Cc1ccccc1)NC(=O)N[C@H](CO)CC2 | 1.18 | -1.78 (inactive) | 0.312 (inactive) | -0.519 (inactive) | 0.231 (inactive) | -1.38 (inactive) | 1.33 (inactive) | 1.89 (inactive) | 1.16 | 0.725 | -0.255 (inactive) | -0.057 | -0.886 | -4.5 (inactive) | -0.962 (inactive) | -0.745 (inactive)
O=C(NCC(F)(F)F)[C@@H]1c2ccccc2C(=O)N(Cc2cc(F)cc(C(F)(F)F)c2)[C@H]1c1ccc(CO)cc1 | -0.16 | -0.359 (inactive) | 0.0875 (inactive) | 0.94 (inactive) | 0.221 (inactive) | 0.933 (inactive) | 0.647 (inactive) | -0.0858 (inactive) | 0.867 | -0.126 | 0.0811 (inactive) | 0.663 | -1.25 | -2.64 (inactive) | -0.0626 (inactive) | -0.205 (inactive)
COc1ccc(CCN2C(=O)[C@@]3(Cc4ccccc42)c2ccccc2C(=O)N(Cc2ccccc2OC)[C@H]3c2ccc(CO)cc2)cc1 | -0.736 | -0.158 (inactive) | 0.289 (inactive) | -4.65 (inactive) | -0.0065 (inactive) | -1.16 (inactive) | 0.981 (inactive) | 0.339 (inactive) | 1.01 | -0.194 | -0.22 (inactive) | 0.425 | -1.39 | -0.208 (inactive) | -0.154 (inactive) | 0.0689 (inactive)
O=C1N(Cc2ccccc2)c2ccccc2[C@@H]2OC(c3ccc(OCCCO)cc3)=N[C@]12Cc1ccccc1 | -0.408 | -0.87 (inactive) | -3.68 (inactive) | 1.07 (inactive) | 1.25 (inactive) | 2.06 (inactive) | 1.29 (inactive) | 0.259 (inactive) | -2.78 | -0.0749 | 0.0973 (inactive) | 0.862 | -2.45 | -2.22 (inactive) | -0.389 (inactive) | -0.321 (inactive)
CCOC(=O)C[C@H]1[C@H](OC(=O)c2ccc(C(=O)c3ccccc3)cc2)[C@@H](NC(=O)Cc2ccc(OC)cc2)c2cc(OCCCO)ccc2N1C(=O)c1ccccc1 | 0.0566 | 0.29 (inactive) | -0.292 (inactive) | -0.517 (inactive) | 0.325 (inactive) | -0.193 (inactive) | -0.307 (inactive) | -0.215 (inactive) | -0.268 | 0.169 | 0.922 (inactive) | -0.281 | -0.133 | -1.88 (inactive) | 0.72 (inactive) | 0.343 (inactive)
COc1ccc([Si](C)(C)[C@@H]2[C@@H](CCn3cc([C@H](O)c4ccccc4)nn3)O[C@]3(C(=O)N(Cc4ccc(N5CCC5=O)cc4)c4ccccc43)[C@H]2C)cc1 | 0.606 | 0.204 (inactive) | -0.189 (inactive) | -0.102 (inactive) | 1.36 (inactive) | 2.06 (inactive) | 1.57 (inactive) | 1.18 (inactive) | 1.1 | -0.239 | -0.325 (inactive) | 0.641 | -2.47 | -2.32 (inactive) | -0.169 (inactive) | 0.663 (inactive)
Cc1cc(C)cc(N2C(=O)CSC2c2cccc([N+](=O)[O-])c2)c1 (centres undefined) | -0.654 | -0.899 (inactive) | -1.81 (inactive) | -1.39 (inactive) | -0.242 (inactive) | 0.265 (inactive) | 0.837 (inactive) | 0.384 (inactive) | -0.341 | 0.0808 | 0.397 (inactive) | 0.521 | -0.0855 | 0.0457 (inactive) | -0.251 (inactive) | -0.335 (inactive)
C=C[C@@H](OC)[C@H](OC(=O)Nc1ccc(SC)cc1)c1ccc(O)c(F)c1 | -0.626 | -2.65 (inactive) | -0.807 (inactive) | 0.592 (inactive) | 1.22 (inactive) | 1.95 (inactive) | -0.881 (inactive) | -1.19 (inactive) | -0.649 | -0.117 | 0.313 (inactive) | 0.0562 | -0.386 | -4.2 (inactive) | -0.337 (inactive) | -0.23 (inactive)
COCCOC(=O)N1C(=O)[C@@]2(c3ccccc31)[C@H](C(=O)N1CCN(c3ncccn3)CC1)[C@H]1C(=O)O[C@H](c3ccccc3)[C@H](c3ccccc3)N1[C@@H]2c1ccc(O)cc1 | -0.0067 | 0.056 (inactive) | 0.439 (inactive) | -0.437 (inactive) | 1.81 (inactive) | 0.953 (inactive) | -0.612 (inactive) | 0.075 (inactive) | 0.434 | -0.222 | 0.43 (inactive) | 0.854 | -1.55 | -0.883 (inactive) | 0.172 (inactive) | 0.371 (inactive)
COc1ccc([Si](C)(C)[C@@H]2[C@@H](CC(=O)N3Cc4ccccc4C[C@H]3CO)O[C@]3(C(=O)N(C)c4ccccc43)[C@H]2C)cc1 | -1.35 | -2.33 (inactive) | -2.97 (inactive) | 0.0586 (inactive) | 1.81 (inactive) | 1.87 (inactive) | 1.21 (inactive) | 0.403 (inactive) | -4.65 | -0.0095 | 0.176 (inactive) | 0.773 | -2.74 | -6.03 (inactive) | -1.6 (inactive) | -0.901 (inactive)
CC(C)N1C(=O)c2ccccc2[C@@H](C(=O)NC2CC2)[C@@H]1c1ccc(CO)cc1 | -0.146 | 0.164 (inactive) | 0.224 (inactive) | -0.54 (inactive) | 0.277 (inactive) | -0.716 (inactive) | 0.0426 (inactive) | -0.452 (inactive) | 0.417 | 0.163 | 0.11 (inactive) | 0.461 | 0.314 | -2.99 (inactive) | -0.0392 (inactive) | -0.0337 (inactive)
Cc1ccc(S[C@]2(C(=O)O)CC(=O)N(Cc3cc(C(F)(F)F)cc(C(F)(F)F)c3)[C@@H]2c2ccc(CO)cc2)cc1 | -0.403 | -0.54 (inactive) | -0.543 (inactive) | -0.254 (inactive) | 0.761 (inactive) | 0.988 (inactive) | -0.296 (inactive) | -0.526 (inactive) | -0.278 | -0.053 | -0.287 (inactive) | -1.25 | 0.777 | -3.18 (inactive) | 0.0261 (inactive) | -0.641 (inactive)

— PubChem BioAssay
